We go through 40 compounds from the supplement of paper PMC7866885, “A novel bicyclic 2,4-diaminopyrimidine inhibitor of Streptococcus suis dihydrofolate reductase” (PeerJ, 2021).

The subject of one assay is Streptococcus suis HE06. The experiment in a line: percent growth relative to DMSO control; higher = less growth inhibition. To be noted: 10 µM; incubation time 18 h. The procedure:
(§1)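 CLSI broth microdilution: 5x10^4 CFU of Streptococcus suis (strain P1/7 or HE06) incubated with 10 µM Pathogen Box compound in cation-adjusted Mueller Hinton broth, 37 °C, 5% CO2, 18 h. Growth read as OD600 and expressed as percent of the DMSO-treated control (100%); mean ± SD of three independent experiments.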

The subject of another assay is Streptococcus suis P1/7. The description is as above. The settings on record: 10 µM; incubation time 18 h. The procedure: as §1

± gives the standard deviation.

In the case of `CS(=O)(=O)c1ccccc1C(=O)N(Cc1ccccc1)c1ccccc1`, the percent growth in the assay on Streptococcus suis HE06 stood at 115 ± 7.9%; in the assay on Streptococcus suis P1/7, 107 ± 33%.
On to `COc1cc(CN2CCC3(C=Cc4ccccc43)CC2)cc2c1OCO2`, for which the figures for the percent growth with Streptococcus suis HE06 and with Streptococcus suis P1/7 were 82 ± 16% and 83.9 ± 5.5%, respectively.
For `CCCc1ccc(S(=O)(=O)Nc2ccc(CN3CCN(CC4CC4)CC3)cc2)cc1`, the percent growth was 88 ± 15% in the assay with Streptococcus suis HE06 and 94.1 ± 34% in the assay on Streptococcus suis P1/7.
Consider `COc1cc(NC(=O)Cc2nn(C)c(=O)c3ccccc23)ccc1Cl`, for which the percent growth in the assay on Streptococcus suis HE06 was found to be 82.8 ± 6.6%; in the assay with Streptococcus suis P1/7 it was 108 ± 46%.
As to `Cc1ccccc1CN1CCC(O)(c2ccc(Cl)c(C(F)(F)F)c2)CC1`, the values for the percent growth with Streptococcus suis HE06 and in the assay on Streptococcus suis P1/7 were 93.7 ± 15% and 102 ± 50%, respectively.
The like results for `COc1ccc(-c2cncc3ccc(C(=O)NCCCn4ccnc4)nc23)cc1` were, in that order, 103 ± 28% and 70.1 ± 27%.
For `Cc1ccccc1C(=O)N1N=C(Nc2ccccc2)SC1(C)C`, in that order: 104 ± 8.3% and 80.9 ± 23%.
The like results for `COc1cc(-c2cc(-c3ccc(S(C)(=O)=O)cc3)cnc2N)ccc1O` were, in that order, 106 ± 34% and 70.7 ± 22%.
For the compound `Cc1ccc(Oc2ccc(NC(=O)CNc3ccccc3N3CCCC3=O)cc2)cc1`, the percent growth in the assay on Streptococcus suis HE06 is 86.9 ± 11%; in the assay with Streptococcus suis P1/7, 104 ± 14%.
With `c1coc(CNc2nc(N3CCCCC3)nc3ccccc23)c1`, the percent growth in the assay on Streptococcus suis HE06 was found to be 78 ± 7.8%; with Streptococcus suis P1/7 it was 89 ± 32%.
For `C[C@H]1c2cccc(O)c2C(=O)C2=C(O)[C@]3(O)C(=O)C(C(N)=O)=C(O)[C@@H](N(C)C)[C@@H]3[C@@H](O)[C@@H]21`, in that order: 10.4 ± 18% and 1.89 ± 3.3%.
The like results for `CC(C)c1ncc(-c2ccncc2)c([C@H]2CC[C@H](CNC(=O)c3cccnc3)CC2)n1` were, in that order, 82.4 ± 8.9% and 125 ± 64%.
For `COc1ccc2nccc(NC(=O)C3CCN(CCc4ccc(Cl)cc4)CC3)c2n1`, in that order: 74.3 ± 59% and 28.6 ± 47%.
For the compound `COc1cc(C2=NCCN2)ccc1-n1cc(-c2cccc(C3=NCCN3)c2)nn1`, the percent growth stood at 99.7 ± 40% with Streptococcus suis HE06 and 63.4 ± 23% in the assay with Streptococcus suis P1/7.
Turning to `CN1CCN(c2nccc3[nH]c(-c4cccc(F)c4)cc23)CC1`, the results for the percent growth in the assay with Streptococcus suis HE06 and in the assay with Streptococcus suis P1/7 were 97.4 ± 6.1% and 96 ± 26%, respectively.
For `COC(=O)Nc1nc2cc(C(=O)c3ccccc3)ccc2[nH]1`, in that order: 86 ± 8.2% and 74.9 ± 28%.
With `O=C(NCc1ccoc1)N1CCN(Cc2ccc3c(c2)OCO3)CC1`, the values for the percent growth in the assay on Streptococcus suis HE06 and in the assay on Streptococcus suis P1/7 were 94 ± 5.7% and 78.3 ± 6.3%, respectively.
Consider `OC[C@H]1O[C@@H](n2c3ccc(Cl)cc3c3c(-c4cc5ccccc5o4)ncnc32)C(O)[C@H]1O` (stereo not given in full), for which the results for the percent growth in the assay with Streptococcus suis HE06 and with Streptococcus suis P1/7 were 93 ± 20% and 74.8 ± 13%, respectively.
The like results for `Cc1[nH]c2cc(F)cc(F)c2c(=O)c1-c1ccc(Oc2ccc(OC(F)(F)F)cc2)cc1` were, in that order, 96.3 ± 3.2% and 88.9 ± 18%.
On to `CNc1cc(C)nc(C2CN(C(=O)c3n[nH]c4ccccc34)CCO2)c1` (stereo not given), for which the percent growth in the assay with Streptococcus suis HE06 was determined as 89.6 ± 5.4%; with Streptococcus suis P1/7, 105 ± 50%.
For `C[C@H](C(N)=O)N1CCCC[C@@H]1c1ccc(OCc2cccc(F)c2)cc1`, in that order: 125 ± 34% and 89.7 ± 15%.
For the compound `O[C@@H](c1cc(C(F)(F)F)nc2c(C(F)(F)F)cccc12)[C@H]1CCCCN1`, the percent growth with Streptococcus suis HE06 worked out at 94 ± 6.1%; in the assay with Streptococcus suis P1/7, 97.7 ± 18%.
Regarding `Cc1cnc(CCNC(=O)c2cc(-c3ccc(Cl)cc3)cs2)[nH]1`, the figures for the percent growth with Streptococcus suis HE06 and with Streptococcus suis P1/7 were 80.7 ± 6.9% and 77.5 ± 18%, respectively.
For `COc1ccc2nc(C)cc(OCC(=O)Nc3ccccc3OC)c2c1`, in that order: 89.9 ± 9.3% and 67.6 ± 16%.
As for `Cc1cc(C)nc(-n2nc(C)cc2Nc2ccccc2)n1`, the percent growth in the assay with Streptococcus suis HE06 was 0.964 ± 1.7%; in the assay on Streptococcus suis P1/7, 0.0724 ± 0.12%.
As to `COc1ccc2nc(C)cc(OCC(=O)NCc3ccccc3)c2c1`, the percent growth in the assay on Streptococcus suis HE06 came to 91.7 ± 11%; in the assay with Streptococcus suis P1/7, 75.5 ± 9.7%.
For `Cn1ncc2c(N3CCOCC3)nc(NCCc3c[nH]c4ccccc34)nc21`, in that order: 76.5 ± 10% and 78.8 ± 17%.
For `COc1cc(C2=NCCN2)cc2cc(-c3ccc(C4=NCCN4)cc3)oc12`, in that order: 106 ± 34% and 83.2 ± 17%.
Regarding `O=C(Nc1ccc(C(F)(F)F)c(C(F)(F)F)c1)c1cc(Cl)ccc1O`, the values for the percent growth with Streptococcus suis HE06 and in the assay with Streptococcus suis P1/7 were 0% and 6.44 ± 11%, respectively.
For `Cc1cc(C(=O)Nc2ccc(-c3ccccc3)cc2)no1`, in that order: 103 ± 36% and 118 ± 42%.
For the compound `COC(=O)c1c(NC(=O)c2cc3ccccc3oc2=O)sc2c1CCN(Cc1ccccc1)C2`, the percent growth in the assay on Streptococcus suis HE06 came to 84.2 ± 11%; in the assay with Streptococcus suis P1/7 it was 149 ± 81%.
For the compound `CCn1cnc2c(Nc3cc(F)cc(F)c3)nc(C#N)nc21`, the percent growth amounted to 116 ± 30% with Streptococcus suis HE06 and 75.3 ± 24% with Streptococcus suis P1/7.
For `COc1ccc(C2=NN(C3CCCCCC3)C(=O)C2(C)C)cc1OCCCCOc1ccc(-c2nn[nH]n2)cc1`, in that order: 2.58 ± 3.1% and 16.3 ± 27%.
In the case of `N#Cc1ccc(-c2cnc(N)c(-c3ccc(C(N)=O)cc3)n2)cc1`, the percent growth amounted to 114 ± 46% with Streptococcus suis HE06 and 73.1 ± 4.3% with Streptococcus suis P1/7.
For `CC1CCCCN1C(=O)NCCc1coc(-c2ccc(F)cc2)n1` (stereo not given), in that order: 79.5 ± 6.9% and 120 ± 87%.
For `CN(C)CCNC(=O)N1CCCN(c2ncnc3cc(-c4ccccc4)sc23)CC1`, in that order: 92.9 ± 31% and 72.1 ± 3.5%.
For `CN1CCC(c2cc(-c3ccncc3)c(-c3ccc(F)cc3)[nH]2)CC1`, in that order: 101 ± 13% and 165 ± 140%.
Consider `CN1CCN(c2cc(-c3ccc(F)cc3)nc(-c3ccncc3)n2)CC1`, for which the percent growth in the assay with Streptococcus suis HE06 is 83.6 ± 3.7%; in the assay on Streptococcus suis P1/7, 89.1 ± 28%.
`Cc1ccc(NC(=O)c2cc(S(=O)(=O)NC(C)(C)C)ccc2C)nc1`: the percent growth in the assay on Streptococcus suis HE06 is 207 ± 200%; in the assay on Streptococcus suis P1/7, 75.6 ± 20%.
The like results for `CCc1c(C)nc(-n2nc(C)cc2NC(=O)c2ccccc2SC)[nH]c1=O` were, in that order, 0.0799 ± 0.092% and 1.97 ± 3.8%.
